# Compound activity from PubChem BioAssay.
# PLAP activator: PLAP enzyme activators, biochemical, luminescence, HTS | Alkaline phosphatase, placental type (Homo sapiens), P05187 | purified PLAP enzyme, luminescent substrate read-out; stronger effect = higher value | activation fold at 20 µM | 96,000 tested, 1.2% active | AID 696, 2007; in the data active means activation fold above about 2
# sEH inh: soluble epoxide hydrolase inhibitors, primary screen, biochemical, human sEH; recombinant human sEH enzymatic activity assay; inhibition, % at 2 µM; 91,000 tested, 0.34% active; AID 707, 2007; in the data active means inhibition above about 80%
# sEH act: soluble epoxide hydrolase activators, primary screen, biochemical, human sEH | purified human sEH enzymatic activity, activator screen | AID 717, 2007 | activation, % at 2 µM | 91,000 tested, 0.04% active; in the data active means activation above about 37%
# BAP1 inh: inhibitors of BAP1 deubiquitinase, primary screen, biochemical, Ub-AMC fluorescence, kinetic; Ubiquitin carboxyl-terminal hydrolase BAP1 (Homo sapiens), Q92560; recombinant BAP1, Ub-AMC hydrolysis fluorescence kinetic; stronger effect = lower value; calls only at 20 µM; 72,000 tested, 0.48% active; AID 436, 2006;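 active means activity remaining at or below 50% of control, provided the compound also passes the data quality filters; inactive means the rest, including low values that fail the filters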;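 further: 100% = DMSO wells rate and 0% = substrate alone blank rate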
# Target sequence (Q92560 whole entry, looked up): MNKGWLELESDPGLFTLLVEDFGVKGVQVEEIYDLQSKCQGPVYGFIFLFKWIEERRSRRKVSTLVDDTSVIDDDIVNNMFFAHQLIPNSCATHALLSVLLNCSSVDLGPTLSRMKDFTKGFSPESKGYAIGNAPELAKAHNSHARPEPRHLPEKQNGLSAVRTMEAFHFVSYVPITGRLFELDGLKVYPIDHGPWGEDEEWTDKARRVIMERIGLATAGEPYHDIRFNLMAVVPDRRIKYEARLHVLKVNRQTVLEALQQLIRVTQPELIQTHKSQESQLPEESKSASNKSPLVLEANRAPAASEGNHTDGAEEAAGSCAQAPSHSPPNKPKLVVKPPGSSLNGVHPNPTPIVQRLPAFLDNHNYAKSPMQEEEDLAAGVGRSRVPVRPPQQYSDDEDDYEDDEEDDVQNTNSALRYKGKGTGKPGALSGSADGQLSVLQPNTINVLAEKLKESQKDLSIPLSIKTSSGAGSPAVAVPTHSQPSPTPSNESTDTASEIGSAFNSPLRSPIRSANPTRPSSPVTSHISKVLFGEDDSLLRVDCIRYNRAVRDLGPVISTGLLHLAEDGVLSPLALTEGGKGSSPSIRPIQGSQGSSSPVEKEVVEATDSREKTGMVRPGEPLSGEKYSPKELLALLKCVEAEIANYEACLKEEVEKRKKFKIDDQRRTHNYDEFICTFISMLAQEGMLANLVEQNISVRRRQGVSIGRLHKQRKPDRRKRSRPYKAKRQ
# * marks the source's active call; other numbers are inactive results; i = inactive; x = no result given; + = active, no number. Hits are enriched below; roughly 1.3% of the tested compounds scored in any of these assays.
SMILES,PLAP activator,sEH inh,sEH act,BAP1 inh
CCn1c(SCC(=O)N2CCCC(C)C2)nnc1-c1ccc(S(=O)(=O)N2CCN(C)CC2)cc1 (stereo not given),2*,-13,13,x
COc1ccc(C2NC(=O)c3c(sc4c3CCN(C)C4)N2)c(OC)c1 (stereo not given),x,x,x,i
Cc1ccc2[nH]c(=O)c(C(c3nnnn3C(C)(C)C)N3CCN(C(=O)c4ccco4)CC3)cc2c1 (stereo not given),1.3,-4,6,x
Cc1cccc(CCNC(=O)C2CCCN(S(=O)(=O)c3cccc4nsnc34)C2)c1 (stereo not given),1.1,x,x,i
CC(=O)Nc1nc(SCc2ccc(Cl)cc2Cl)n[nH]1,1,5,-5,x
Cc1nc(NC(=O)c2cc3c(C)nn(-c4ccccc4)c3s2)sc1C(=O)Nc1ccccc1,2.3*,-3,2,x
CCCOC(=O)c1ccc(Oc2cn[nH]c2-c2ccc(OC)cc2O)cc1,2.9*,2,0,i
CCCc1cc(Nc2cccc(OC)c2)n2ncnc2n1,2.3*,4,-3,i
Cc1ccc(NC(=O)N/C=C/c2ccco2)cc1C,1.3,26,-25,x
CCOc1ccc(C(=O)Nc2ccc(OC)c3ccccc23)cc1,x,x,x,i
COc1cc(/C=N/n2c(SC)nnc(C(C)(C)C)c2=O)ccc1O,0.9,7,-6,i
CCC1CCCCN1C(=O)c1nn2c(c1Cl)NC(c1ccccc1)CC2C(F)(F)F (stereo not given),x,x,x,i
CCOC(=O)c1cc(-c2cccnc2)no1,x,x,x,i
COc1ccc(-c2n[nH]c(=S)n2CC(C)C)cc1,2.5*,7,-7,x
COc1ccc(C2NC(=O)NC(C)=C2C(=O)OCCCCl)cc1OC (stereo not given),x,x,x,i
CCc1c(C)nc(Nc2nc(C)c3cc(OC)ccc3n2)[nH]c1=O,1.3,-2,4,i
Cc1ccc2c(c1)nnn2C1CCN(C(=O)NC23CC4CC(CC(C4)C2)C3)CC1,0.9,85*,-85,i
O=C(Nc1cccc(O)c1)c1ccc(CSc2ccc(Br)cc2)cc1,x,x,x,i
CCC(C)(C)NC(=O)C(c1cccc(OC)c1)N(C(=O)c1ccn[nH]1)c1cccc(OC)c1 (stereo not given),2.9*,-2,6,i
COC(=O)C1C(O)=C(C=NCC(C)N=CC2=C(O)C(C(=O)OC)C(C)(C)CC2=O)C(=O)CC1(C)C (stereo not given),2.2*,-8,9,i
O=C(Nc1ccc(I)cc1)c1ccc(C(=O)Nc2ccc(I)cc2)cc1,x,x,x,i
COc1ccc(-c2[nH]ncc2-c2ccc3c(c2)OCCO3)c(O)c1,2.1*,x,x,i
C=C(C)c1cccc(C(C)(C)NC(=O)NCCCN2CCCC2=O)c1,2.3*,16,-16,i
COC(=O)c1c(NC(=O)c2nc3ccccc3s2)sc2c1CCN(C(C)=O)C2,2.1*,-8,7,i
Nc1ncnc2nc(SCCc3ccccc3)[nH]c12,2*,x,x,i
SMILES,PLAP activator,sEH inh,sEH act,BAP1 inh
Cc1cc(N2CCN(c3nc(N4CCOCC4)nc4ccccc34)CC2)c2ccccc2n1,x,-14,12,i
CC1=C(C(=O)OCCOc2ccccc2)C(c2ccc(N(C)C)cc2)C2=C(CC(C)(C)CC2=O)N1 (stereo not given),x,x,x,i
Cc1ccc(SC/C(O)=C(\C#N)c2nc3ccccc3n2C)cc1,0.9,5,-6,i
O=C(CSc1nc2ccccc2[nH]1)NCCCn1ccnc1,2*,x,x,i
O=C(CCc1ccccc1)Nc1ncn[nH]1,2.6*,-5,7,i
CCCc1cc(=O)[nH]c(SCc2cc(C(=O)OC)c(C)o2)n1,1.4,0,0,i
CCc1nc(SCc2cc(Cl)ccc2OC)n[nH]1,2.2*,-5,3,i
O=C(COc1ccccc1CNCc1ccccc1)Nc1ccccc1,2.6*,-6,7,x
Cn1nc(-c2ccc(N3CCOCC3)c(NC(=O)COc3ccccc3)c2)c2ccccc2c1=O,x,-1,-1,i
N#CC1=C(N)Oc2n[nH]c(-c3ccc(F)cc3)c2C1c1cccnc1 (stereo not given),2*,4,-2,i
Cc1ccc(C(=O)NCc2n[nH]c(=S)n2-c2cccc(Cl)c2)cc1,x,x,x,i
O=C(N/N=C/c1ccco1)c1cc(-c2ccc3ccccc3c2)n[nH]1,2.7*,-8,9,x
CNC(=S)NNC(=O)Cc1ccc(OC)c(OC)c1,2.1*,-6,6,x
CCOc1ccc(C(=O)N/N=C/c2ccc(-c3ccc(S(=O)(=O)Nc4ncccn4)cc3)o2)cc1,2.1*,40,-41,x
Cc1ccc(-c2nc3cc(NC(=O)C(C)C)ccc3o2)cc1C,x,-5,7,i
COc1cc(/C=N/NC(=O)CSc2cc(C)c(Br)cc2C)ccc1O,1.7,18,-16,x
Cc1ccc(C23CC4CC(CC(NC(=O)NC(C)(C)CO)(C4)C2)C3)cc1,2.3*,14,-12,x
COc1ccc2[nH]c(=O)c(C(c3nnnn3C3CCCC3)N3CCN(Cc4ccc5c(c4)OCO5)CC3)cc2c1 (stereo not given),2*,-16,13,x
C=CCSc1nnc(-c2ccccc2N=Cc2c(C)[nH]n(-c3ccccc3)c2=O)c(=O)[nH]1,2.2*,-6,6,x
N#Cc1c(N2CCOCC2)nc(N2CCCCC2)c2c1CCN(C1CCCCC1)C2,2*,41,-41,i
O=C(Nc1nc2ccccc2n1CCN1CCCCC1)C1CCCCC1,1.6,-3,3,x
COc1ccc(CCNc2ncnc3[nH]ncc23)cc1OC,2*,-7,10,i
Cc1cc([N+](=O)[O-])nn1CC(=O)NNC(=S)Nc1ccc(Cl)cc1,1.3,-3,6,x
CCCCNS(=O)(=O)c1ccc2nc(SCC(=O)c3ccccc3OC)[nH]c2c1,2.2*,10,-10,x
CC(C)CN(C(=O)CSc1nncs1)c1c(N)n(CC(C)C)c(=O)[nH]c1=O,1,6,-8,x
SMILES,PLAP activator,sEH inh,sEH act,BAP1 inh
Cc1cc(Oc2ccc(-c3cnc4ccccc4n3)cc2[N+](=O)[O-])ccc1Cl,x,x,x,i
CC(C)Nc1nc(Cl)nc(NNC(=O)C(C)Oc2ccccc2)n1 (stereo not given),2.2*,-4,4,x
OC(COc1ccc2c(c1)CCC2)CN1CCN(c2ccccc2F)CC1 (stereo not given),1,-2,0,i
CC(C)(C)c1nn(-c2ccccc2)c2[nH]c(=O)c(CNCc3ccc4c(c3)OCO4)cc12,2.1*,-9,3,x
O=c1oc2ccccc2c(O)c1C=NCc1ccccn1,2.1*,-23,21,i
N/C(COc1ccc(F)cc1)=N\NC(=O)c1cccnc1Oc1ccccc1,2*,2,0,x
NC(=O)c1ccccc1NC(=O)NC1CCCCC1,x,6,-6,x
CCOC(=O)c1c(-c2ccc(C)o2)csc1NC(=O)CN1CCN(CC)CC1,1.4,3,-2,i
COc1cccc(NC(=O)NC2CCN(Cc3nnnn3Cc3ccc(F)cc3)CC2)c1,2.1*,52,-53,i
